Assay outcomes (PubChem BioAssay)
MCF10A rerep – inducers of DNA re-replication in MCF 10A breast cells; AID 624296; 2.9% of 350,000 active; Potency, µM (series often up to 46.1 µM), without a hit: at the highest dose activity, positive = re-replication, usual class: activators; MCF 10A DNA re-replication, Hoechst nuclear intensity, 48 h; also: potency is read from the fitted curve at half-maximal effect; % of control where 0% means no effect; nearly all actives have a fitted effect of over 50% in size
SW480 rerep – inducers of DNA re-replication in SW480 colon cancer cells; SW480 DNA re-replication, Hoechst DNA content imaging, 48 h; Potency, µM (doses to about 46.1 µM), inactives show at the top dose re-replication activation, most hits filed as activators; 1.8% of 340,000 active; also: potency is read from the fitted curve at half-maximal effect; % of control where 0% means no effect; nearly all actives have a fitted effect of over 55% in size
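Image-based DNA-content assay: after two days of treatment, nuclei were labelled with the DNA dye Hoechst and imaged, and hits were compounds raising the count of nuclei showing high fluorescence intensity.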
KB-V1 cytotox – KB-V1 MDR subline cytotoxicity; KB-V1 MDR cells viability, CellTiter-Glo, 72 h; Potency, µM (highest dose often 46.1 µM), usual class: cytotoxic; 3.4% of 400,000 active; AID 1347076; also: potency is read from the fitted curve at half-maximal effect; % is scaled to controls: 0 for no effect and ±100 for the full control effect; nearly all actives have a fitted effect of over 60% in size
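Luminescent ATP read-out (CellTiter-Glo, 10 min) measures survival of drug-selected KB-V1 MDR cells after 72 h, 37 degrees C compound exposure. Medium: phenol-red-free DMEM, 10% FBS. Values from fitted concentration-response curves.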
KB-3-1 cytotox – KB-3-1 parental cell cytotoxicity | 1.4% of 400,000 active | AID 1347075 | KB-3-1 viability, CellTiter-Glo ATP luminescence, 72 h | Potency, µM (highest dose often 46.1 µM), hits mostly cytotoxic; also: potency is read from the fitted curve at half-maximal effect; % is scaled to controls: 0 for no effect and ±100 for the full control effect; nearly all actives have a fitted effect of over 60% in size
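Luminescent ATP read-out (CellTiter-Glo) measures survival of drug-naive KB-3-1 cells after 72 h compound exposure at 37 °C. Titration series was screened from lowest to highest concentration, with DMSO vehicle plates as background controls.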
IL1B secr inh – blocks inflammasome-driven IL-1 beta release. THP-1 LPS/ATP IL-1B secretion, AlphaLISA, 16 h; stronger effect = lower value. activity change, % at 57.5 µM. 4.7% of 360,000 active; in the data active = activity change below about -50%; inconclusive = mostly about -30% to -49%; also: % is scaled to controls: 0 for no effect and ±100 for the full control effect
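THP-1 cells pretreated 1 hr with compounds (up to 57.5 uM final), then stimulated with LPS (250 ng/mL final) plus ATP (1.25 mM final); secreted IL-1B measured by AlphaLISA after 16 hr, decreased signal indicating inhibition.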
Numbers without * were called inactive. This is a sample that favours compounds with a hit; in the whole collection about 9.9% have one here. Unless noted, calls follow the shape of the dose curve; as a rule, active = well fitted curve in the direction sought with a large enough effect; inconclusive = small, poorly fitted or top-dose-only effect, or another doubt; inactive = no such curve, though single readings can be large; an effect the other way counts as inactive or inconclusive.

Results for CCOC(=O)CCCc1sc(N)nc1-c1[nH]c(=O)[nH]c1C ?
MCF10A rerep: 4%; SW480 rerep: inconclusive; KB-V1 cytotox: inactive; KB-3-1 cytotox: inactive; IL1B secr inh: -83*

What do the screens show for `COc1ccc(-c2ccc(SCC(=O)Nc3cccc(C(C)=O)c3)nn2)cc1OC`?
MCF10A rerep: 3%; SW480 rerep: 0%; KB-V1 cytotox: inconclusive; KB-3-1 cytotox: inactive; IL1B secr inh: -86*

How did Cn1ccc2cc(S(=O)(=O)N3CCCC(C(=O)NCc4ccccc4)C3)ccc21 (centres undefined) do in these assays?
KB-V1 cytotox: inactive; KB-3-1 cytotox: inactive

What do the screens show for `COc1ccc(C2CC(C(F)(F)F)n3nc(C(=O)NCc4c(C)nn(C)c4C)c(Cl)c3N2)cc1` (centres undefined)?
MCF10A rerep: 0%; SW480 rerep: -4%; KB-V1 cytotox: 6.5µM*; KB-3-1 cytotox: inconclusive; IL1B secr inh: -11

What do the screens show for `COc1ccccc1NC(=O)/C(C#N)=C/C=C/c1ccco1`?
MCF10A rerep: 8.2µM*; SW480 rerep: 0.92µM*; KB-V1 cytotox: inconclusive; KB-3-1 cytotox: 1.5µM*; IL1B secr inh: 23

What do the screens show for `O=C(Cc1ccc(Cl)cc1)Nc1ncc([N+](=O)[O-])s1`?
MCF10A rerep: inconclusive; SW480 rerep: -4%; KB-V1 cytotox: inconclusive; KB-3-1 cytotox: inactive; IL1B secr inh: 33

How did COc1ccc(C(=O)N/C(=C\c2cccc3ccccc23)C(=O)N2CCN(C)CC2)cc1OC do in these assays?
MCF10A rerep: 23%; SW480 rerep: 0%; KB-V1 cytotox: inactive; KB-3-1 cytotox: inactive; IL1B secr inh: -9

What do the screens show for `Cc1ccc(NC(=O)CCNS(=O)(=O)c2ccc3c(c2)CCCC(=O)N3)cc1`?
KB-V1 cytotox: inactive; KB-3-1 cytotox: inactive

Results for COc1ccc(NC(=O)c2csc3c2CCCCC3)c(OC)c1 ?
MCF10A rerep: inconclusive; SW480 rerep: 8%; KB-V1 cytotox: inconclusive; KB-3-1 cytotox: inconclusive; IL1B secr inh: -175*

What do the screens show for `CC(=O)N/C(=C\c1ccccc1)C(=O)OCC(=O)N(C)C1CCCCC1`?
MCF10A rerep: -86%; SW480 rerep: inconclusive; KB-V1 cytotox: 16µM*; KB-3-1 cytotox: inactive; IL1B secr inh: 0

Results for CCc1nc2ccccc2n1CCc1ccccc1 ?
MCF10A rerep: inconclusive; SW480 rerep: 4%; KB-V1 cytotox: inactive; KB-3-1 cytotox: inactive; IL1B secr inh: -8

Results for CCOC(=O)c1c(NC(=O)c2cc(Cl)ccc2Cl)sc2c1CCCC2 ?
KB-V1 cytotox: inactive; KB-3-1 cytotox: inactive

How did O=C(N/N=C/c1ccc2c(c1)OCO2)c1cc(-c2ccccc2Cl)nc2ccccc12 do in these assays?
MCF10A rerep: inconclusive; SW480 rerep: 20%; KB-V1 cytotox: inactive; KB-3-1 cytotox: inactive; IL1B secr inh: 24

Results for CON(c1nc(Cl)nc(N(C)C)n1)S(=O)(=O)c1ccc(C)cc1 ?
MCF10A rerep: inconclusive; SW480 rerep: inconclusive; KB-V1 cytotox: inactive; KB-3-1 cytotox: inactive; IL1B secr inh: -63*

What do the screens show for `O=C(CSc1nnc(-c2ccc(O)cc2)n1Cc1ccco1)N1CCc2ccccc2C1`?
MCF10A rerep: 4%; SW480 rerep: -4%; KB-V1 cytotox: inactive; KB-3-1 cytotox: inactive; IL1B secr inh: -9

Results for CCC(=O)Nc1cccc2cccnc12 ?
MCF10A rerep: 3%; SW480 rerep: -39%; KB-V1 cytotox: inactive; KB-3-1 cytotox: inactive; IL1B secr inh: 11

What do the screens show for `Cc1ccc(S(=O)(=O)C2(C(=O)N3CCN(c4cc(C)ccc4C)CC3)CC2)cc1`?
MCF10A rerep: 3%; SW480 rerep: 22%; KB-V1 cytotox: inactive; KB-3-1 cytotox: inactive; IL1B secr inh: -24

What do the screens show for `Cc1nc(-c2ccccc2)nc2[nH]c(C(C)C)cc(=O)c12`?
MCF10A rerep: 9.2µM*; SW480 rerep: 4%; KB-V1 cytotox: inconclusive; KB-3-1 cytotox: inactive; IL1B secr inh: -18

How did COc1ccc(NC(=O)N(C)[C@H]2C[C@H]3c4[nH]c5ccc(-c6ccc(OC)cc6)cc5c4CCN3C(=O)[C@H]2[C@H](C)O)cc1 do in these assays?
KB-V1 cytotox: inactive; KB-3-1 cytotox: inconclusive; IL1B secr inh: 0

Results for CCCC(=O)Nc1ccc2c(c1)c1ccccc1n2CC ?
MCF10A rerep: 21µM*; SW480 rerep: inconclusive; KB-V1 cytotox: inconclusive; KB-3-1 cytotox: inconclusive; IL1B secr inh: -1

How did COCCn1c(C)cc(C(=O)COC(=O)c2ccc(Cl)c(S(N)(=O)=O)c2)c1C do in these assays?
MCF10A rerep: 4%; SW480 rerep: -6%; KB-V1 cytotox: 23µM*; KB-3-1 cytotox: inactive; IL1B secr inh: 0

What do the screens show for `N#Cc1ccc(S(=O)(=O)N2CCC(C(=O)Nc3cccc(C(=O)NC4CC4)c3)CC2)cc1`?
MCF10A rerep: 9%; SW480 rerep: inconclusive; KB-V1 cytotox: inactive; KB-3-1 cytotox: inactive; IL1B secr inh: 7

What do the screens show for `CC(C)(C)CC(=O)Nc1ccc(Nc2ccccc2)cc1`?
MCF10A rerep: inconclusive; SW480 rerep: -2%; KB-V1 cytotox: inactive; KB-3-1 cytotox: inactive; IL1B secr inh: -62*

What do the screens show for `COc1ccc(Cl)cc1NS(=O)(=O)c1cccc(C(=O)NCCCN2CCOCC2)c1`?
KB-V1 cytotox: inactive; KB-3-1 cytotox: inactive; IL1B secr inh: 11

What do the screens show for `Cc1ccc(Cl)cc1N1CCN(c2nc3ccccc3c3nc(-c4cccnc4)nn23)CC1`?
KB-V1 cytotox: inconclusive; KB-3-1 cytotox: inactive

How did COc1cccc(Nc2ncnc3ccc(Br)cc23)c1 do in these assays?
KB-V1 cytotox: inactive; KB-3-1 cytotox: inactive; IL1B secr inh: 14

Results for Cc1ccc(NC(=O)c2nc[nH]c2C(=O)NCCCCCNC(=O)OC(C)(C)C)cc1 ?
MCF10A rerep: inconclusive; SW480 rerep: -3%; KB-V1 cytotox: inconclusive; KB-3-1 cytotox: inconclusive; IL1B secr inh: -62*
